Here are results for 13 compounds from the supplement of paper PMC12045047.

In this assay the test system is primary human airway basal cells (HBEC, luciferase-transduced). Kind of assay: proliferation (luciferase bioluminescence) Z score relative to plate mean; higher = more proliferation / more cells, active = 1.96 or more. Particulars: donor: 1, library: ENZO Libraries, 4 days. As for the experimental part:
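Primary human bronchial epithelial (airway basal) cells from two donors, lentivirally transduced with pHIV-Luc-ZsGreen, were seeded at 2000 cells/well in 384-well plates in FAD medium with ENZO or Prestwick library compounds and cultured for 4 days. Luciferin was then added and bioluminescence was read as a measure of cell number. Relative light units were converted to Z scores against the plate, and the mean of triplicate wells is reported.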

Structures are written as SMILES. A number with no mark means an inactive call.

For `O=c1cc(N2CCOCC2)oc2c(-c3ccccc3)cccc12`, the proliferation reads like this: (0.5 µM) -0.437; (5 µM) -0.857.

Take `CCOC(=O)C1=CN(Cc2ccccc2)C=C(C(=O)OCC)C1c1ccccc1`: the proliferation is, setting by setting: (0.5 µM) 0.415; (5 µM) 0.65.

`Oc1c2ccccc2c2c3c(cccc13)N=N2`: the proliferation was 0.134 (0.5 µM) and -0.168 (5 µM).

With `O=C1c2ccccc2C(=O)c2c(NCCc3ccc(O)cc3)ccc(NCCc3ccc(O)cc3)c21`, the proliferation (0.5 µM) was 0.275 and the proliferation (5 µM) was -0.000622.

As for `Oc1ccc(/C=C/c2cc(O)cc(O)c2)cc1` [Resveratrol], the proliferation is 1.08 (0.5 µM) and 3.39 (active) (5 µM).

As for `CC(C)CCNC(=O)[C@H](CC(C)C)NC(=O)[C@H]1O[C@@H]1C(=O)O`, the proliferation by setting is: (0.5 µM) -0.298; (5 µM) -0.117.

On to `CC(C)c1cnc(NC(=O)Cc2ccccc2)s1`, for which the proliferation is 0.304 (0.5 µM) and 0.142 (5 µM).

As to `CC(=O)Nc1ccc(C(=O)Nc2ccccc2N)cc1`, the proliferation (0.5 µM) is 0.183 and the proliferation (5 µM) was -0.038.

Consider `NC(=O)c1ccncc1` [Isonicotinamide], for which the proliferation reads like this: (0.5 µM) 0.125; (5 µM) -0.0123.

As to `CCCC(CCC)C(=O)O` [Valproic acid], the proliferation (0.5 µM) is -0.00583 and the proliferation (5 µM) is -0.171.

Take `CC(C)C[C@H](NC(=O)[C@H]1O[C@@H]1C(=O)O)C(=O)NCCCCN=C(N)N`: the proliferation (0.5 µM) is -0.0103 and the proliferation (5 µM) was -0.0032.

Regarding `C=C1C(=O)O[C@@H](CCC)[C@@H]1C(=O)O` [Butyrolactone 3], the proliferation (0.5 µM) was -0.342 and the proliferation (5 µM) was 0.149.

For `NCC1CCC(C(=O)N[C@@H](Cc2ccccc2)C(=O)Nc2ccc(CC(=O)O)cc2)CC1` (stereo partly specified), the proliferation is, setting by setting: (0.5 µM) 0.228; (5 µM) 0.079.
